Data on 9 compounds can be found in PubChem BioAssay (Tox21).

Values without a mark were called inactive. Inconclusive results are not listed. Activity calls are given as the source filed them. Unless noted, calls follow the shape of the dose curve; as a rule, active = well fitted curve in the direction sought with a large enough effect in the repeat runs; inconclusive = weak or mixed curves; inactive = no such curve, though single readings can be large; an effect the other way counts as inactive or inconclusive.

The target in assay [1] is Estrogen receptor beta (Homo sapiens) (UniProt Q92731). Kind of assay: qHTS assay to identify small molecule agonists of the estrogen receptor beta (ER-beta) signaling pathway (AID 1259377; active = well fitted activation curve with a large enough effect in the signal ratio in the repeat runs, not every such curve was filed as active; the % refers to the signal ratio). In a few lines: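 Measured by fluorescence intensity from a B/G FRET beta-lactamase substrate (2 h, room temperature) in ER-beta-UAS-bla HEK293T cells treated with DMSO-dissolved compounds for 16 hr at 37C and 5% CO2.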

A short description of assay [2]: qHTS assay to identify small molecule agonists of the androgen receptor (AR) signaling pathway in the presence of an antagonist - cell viability counter screen (AID 1259379).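 Also: MDA-kb2 human breast cancer cells carrying an MMTV luciferase reporter; series mostly up to about 92 µM; nearly all actives have a fitted effect of over 25% in size.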 In outline:
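A CellTiter-Fluor read-out measured viability of MDA-kb2 reporter cells (MMTV promoter with AR and GR response elements). Treatment: nilutamide 3.0uM final with compounds at 15 concentrations, 16 hr, 37C, 0% CO2.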

A short description of assay [3]: qHTS assay to identify small molecule agonists of the estrogen receptor beta (ER-beta) signaling pathway - cell viability counter screen (AID 1259380). Also: nearly all actives have a fitted effect of over 30% in size. Also: potency is read from the fitted curve at half-maximal effect. In outline: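 Cells used were ER-beta-UAS-bla HEK293T in medium with 2% charcoal-stripped FBS. They were treated for 16 hr at 37C. Viability came from CellTiter-Glo luminescence.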
In assay [4] the target is Androgen receptor (Homo sapiens) (UniProt P10275). Description: qHTS assay to identify small molecule agonists of the androgen receptor (AR) signaling pathway in the presence of an antagonist (AID 1259381; calls by dose curve; also: nearly all actives have a fitted effect of over 15% in size). In a few lines: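 Using human MDA-kb2 cells with an MMTV promoter–luciferase construct (AR and GR response elements), agonist activity is scored under 3.0uM nilutamide (final) co-treatment; 16hr incubation, 37C, luminescence readout via ONE-Glo.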

The nature of assay [5]: qHTS assay to identify small molecule antagonists of the estrogen receptor beta (ER-beta) signaling pathway - cell viability counter screen (AID 1259382). Also: series mostly up to about 92 µM; nearly all actives have a fitted effect of over 55% in size. In a few lines: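 Agonist-stimulated (1nM E2) ER-beta-UAS-bla HEK293T cells are incubated with library compounds for 16 hr at 37C. Cell viability is then assessed in the reporter-assay wells by adding CellTiter-Glo and reading luminescence after 30 min.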

Assay [6] has as its target Estrogen receptor (Homo sapiens) (UniProt P03372). Description: qHTS assay to identify small molecule agonists of the estrogen receptor alpha (ER-alpha) signaling pathway in the presence of an antagonist (AID 1259383; calls by dose curve; also: top concentration of the series differs between compounds; nearly all actives have a fitted effect of over 15% in size). In outline: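 Using VM7Luc4E2 cells seeded 24hr before treatment, antagonist ICI-182,780 (10.0nM final) was added, followed by compounds at 15 concentrations. Plates incubated 22hr; ONE-Glo luminescence quantified reporter activity.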

Assay [7] is described as follows: qHTS assay to identify small molecule agonists or antagonists of the thyroid stimulating hormone receptor (TSHR) signaling pathway - wild type cell line counter screen (AID 1259384; calls by dose curve). In a few lines:
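Wild-type Hek293 cells, 800/well, 18 h at 37C, then compound with Ro20-1724 for 30 min RT. cAMP by HTRF (cAMP-d2/anti-cAMP cryptate), 1 h RT, fluorescence read. 15 concentrations, triplicates.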

Assay [8] is described as follows: qHTS assay to identify small molecule agonists of the estrogen receptor alpha (ER-alpha) signaling pathway in the presence of an antagonist - cell viability counter screen (AID 1259386).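 Also: series mostly up to about 92 µM; cells exposed to compounds for 22 h at 37 °C before the viability read; nearly all actives have a fitted effect of over 30% in size.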 In a few lines:
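ICI-182,780 at 10.0nM final accompanies the compound titration (15 concentrations, 22hr, 37C) on VM7Luc4E2 cells. The CellTiter-Fluor fluorescence readout runs in the same wells as the luciferase assay.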

Assay [9] in a line: qHTS assay to identify small molecule antagonists of the TGF-beta/Smad signaling pathway - cell viability counter screen (AID 1346824). Also: nearly all actives have a fitted effect of over 50% in size. In outline: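 SBE-bla HEK 293T cells, incubated overnight, then compound plus 0.25 ng/mL TGF-beta1 (stock added) for 5 hr at 37 C. Viability was read in the same wells by CellTiter-Glo luminescence after 30 min at room temperature.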
Assay [10] in a line: qHTS assay to identify small molecule agonists of the TGF-beta/Smad signaling pathway - cell viability counter screen (AID 1346829). Also: top concentration of the series differs between compounds; nearly all actives have a fitted effect of over 45% in size. In a few lines: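 After overnight seating at 37 C and 5% CO2, reporter cells got compounds for 5 hr and FRET substrate for 2 hr; cell viability then came from CellTiter-Glo luminescence.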
Assay [11] is described as follows: qHTS assay to identify small molecule agonists of the TGF-beta/Smad signaling pathway (AID 1346859; active = well fitted activation curve with a large enough effect in the signal ratio in the repeat runs, not every such curve was filed as active; the % refers to the signal ratio; also: series mostly up to about 77 µM). In outline: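 Dual-wavelength fluorescence (460/530 nm emission) quantified beta-lactamase expression under the Smad binding element in HEK 293T cells following 5 hr compound treatment at 37 C.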
The target in assay [12] is Thyrotropin-releasing hormone receptor (Homo sapiens) (UniProt P34981). Kind of assay: qHTS assay to identify small molecule antagonists of the thyrotropin-releasing hormone receptor (TRHR) signaling pathway (AID 1346877; active = well fitted inhibition curve with a large enough effect in the repeat runs, not every such curve was filed as active; also: series mostly up to about 51 µM). In a few lines:
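Screening used HEK293 cells engineered with TRHR, with a brief 5 min room-temperature compound exposure preceding addition of TRH to 1 nM. The read-out was kinetic calcium-dye fluorescence, concentration-response from 15 doses in triplicate.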

In assay [13] the target is Estrogen receptor beta (Homo sapiens) (UniProt Q92731). Kind of assay: qHTS assay to identify small molecule antagonists of the estrogen receptor beta (ER-beta) signaling pathway (AID 1259378; active = well fitted inhibition curve with a large enough effect in the signal ratio in the repeat runs, not every such curve was filed as active; the % refers to the signal ratio). In a few lines:
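ER-beta-UAS-bla HEK293T cells in 2% charcoal-stripped FBS medium treated with compound plus 1nM final 17-beta-estradiol for 16 hr at 37C. Beta-lactamase reporter read by FRET substrate fluorescence after 2 hours at room temperature.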

Assay [14] deals with Thyrotropin receptor (Homo sapiens) (UniProt P16473). Description: qHTS assay to identify small molecule antagonists of the thyroid stimulating hormone receptor (TSHR) signaling pathway (AID 1259385; calls by dose curve; also: nearly all actives have a fitted effect of over 20% in size). In a few lines: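 TSHR-HEK293 cells (800/well) plated 18 h, then compounds with Ro20-1724 and TSH at 1.5 ng/mL final, 30 min at room temperature. cAMP quantified by HTRF (cAMP-d2/anti-cAMP-cryptate, 1 h); 15 concentrations in triplicate.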

In assay [15] the target is Progesterone receptor (Homo sapiens) (UniProt P06401). Description: qHTS assay to identify small molecule antagonists of the progesterone receptor (PR) signaling pathway (AID 1346795; active = well fitted inhibition curve with a large enough effect in the signal ratio in the repeat runs, not every such curve was filed as active; the % refers to the signal ratio; also: potency is read from the fitted curve at half-maximal effect). In a few lines: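 After 6 hr plating at 37C in 2% stripped-serum medium, PR-UAS-bla HEK293T cells got compounds, then 1 nM R5020. Sixteen hours later, LiveBLAzer substrate was applied for 2 hr at room temperature and fluorescence was recorded.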

Assay [16] is described as follows: qHTS assay to identify small molecule agonists of the progesterone receptor (PR) signaling pathway - cell viability counter screen (AID 1346799; calls by dose curve; also: nearly all actives have a fitted effect of over 45% in size; also: potency is read from the fitted curve at half-maximal effect). In a few lines: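 Viability was scored by ATP luminescence (CellTiter-Glo, 30 min, room temperature) in the same wells used for the reporter readout, after 16 hr compound exposure of PR-UAS-bla HEK293T cells.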
The target in assay [17] is Thyrotropin-releasing hormone receptor (Homo sapiens) (UniProt P34981). Description: qHTS assay to identify small molecule agonists of the thyrotropin-releasing hormone receptor (TRHR) signaling pathway (AID 1346891; calls by dose curve;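 also: HEK293 cells expressing TRHR with calcium dye readout; series mostly up to about 58 µM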). In a few lines:
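Kinetic fluorescence (3 min, 1 s intervals) reported intracellular calcium after compound transfer onto TRHR-Hek293 cells pre-loaded with dye for 2 h at 37 °C.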

In assay [18] the target is Progesterone receptor (Homo sapiens) (UniProt P06401). Description: qHTS assay to identify small molecule agonists of the progesterone receptor (PR) signaling pathway (AID 1346784; calls by dose curve; also: nearly all actives have a fitted effect of over 30% in size). In a few lines: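 The screen uses PR-UAS-bla HEK 293T cells in charcoal-stripped serum (2%). Compounds are applied for 16 hr at 37C after a 6 hr pre-incubation, and reporter activity is detected with a FRET beta-lactamase substrate after 2 hr at room temperature.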

Assay [19] in a line: qHTS assay to identify small molecule antagonists of the progesterone receptor (PR) signaling pathway - cell viability counter screen (AID 1346798). Also: nearly all actives have a fitted effect of over 50% in size. Also: potency is read from the fitted curve at half-maximal effect. In a few lines:
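Viability was determined by ATP-based luminescence (CellTiter-Glo) in PR-UAS-bla HEK293T cells cultured in 2% charcoal-stripped serum and incubated 16 hr with compounds under R5020 stimulation.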

The nature of assay [20]: qHTS assay to identify small molecule antagonists of the sonic hedgehog signaling (Shh) pathway (AID 1259369; calls by dose curve; also: nearly all actives have a fitted effect of over 45% in size). In outline: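 Conditioned medium drives Shh signalling in 3T3Gli1-Luc cells; compounds in DMSO co-applied, 24hr at 37 C, then luciferase luminescence.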

Estrogen receptor (Homo sapiens), sequence (P03372 whole entry, looked up): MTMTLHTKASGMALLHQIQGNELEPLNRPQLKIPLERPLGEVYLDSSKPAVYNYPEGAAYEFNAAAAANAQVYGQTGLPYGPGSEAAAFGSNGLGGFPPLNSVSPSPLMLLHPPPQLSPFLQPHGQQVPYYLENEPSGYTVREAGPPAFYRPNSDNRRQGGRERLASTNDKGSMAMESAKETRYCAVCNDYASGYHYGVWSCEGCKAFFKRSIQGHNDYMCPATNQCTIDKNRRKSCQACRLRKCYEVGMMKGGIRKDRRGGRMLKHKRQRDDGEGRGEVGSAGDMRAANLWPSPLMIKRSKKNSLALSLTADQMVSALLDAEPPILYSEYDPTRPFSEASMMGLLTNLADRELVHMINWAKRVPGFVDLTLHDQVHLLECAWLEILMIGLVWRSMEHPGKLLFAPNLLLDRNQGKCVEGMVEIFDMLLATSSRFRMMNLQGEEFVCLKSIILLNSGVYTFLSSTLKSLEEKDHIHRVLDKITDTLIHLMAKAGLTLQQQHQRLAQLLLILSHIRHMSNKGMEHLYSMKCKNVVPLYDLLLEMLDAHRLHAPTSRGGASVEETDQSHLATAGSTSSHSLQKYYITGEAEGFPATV
Androgen receptor (Homo sapiens), sequence (P10275 whole entry, looked up): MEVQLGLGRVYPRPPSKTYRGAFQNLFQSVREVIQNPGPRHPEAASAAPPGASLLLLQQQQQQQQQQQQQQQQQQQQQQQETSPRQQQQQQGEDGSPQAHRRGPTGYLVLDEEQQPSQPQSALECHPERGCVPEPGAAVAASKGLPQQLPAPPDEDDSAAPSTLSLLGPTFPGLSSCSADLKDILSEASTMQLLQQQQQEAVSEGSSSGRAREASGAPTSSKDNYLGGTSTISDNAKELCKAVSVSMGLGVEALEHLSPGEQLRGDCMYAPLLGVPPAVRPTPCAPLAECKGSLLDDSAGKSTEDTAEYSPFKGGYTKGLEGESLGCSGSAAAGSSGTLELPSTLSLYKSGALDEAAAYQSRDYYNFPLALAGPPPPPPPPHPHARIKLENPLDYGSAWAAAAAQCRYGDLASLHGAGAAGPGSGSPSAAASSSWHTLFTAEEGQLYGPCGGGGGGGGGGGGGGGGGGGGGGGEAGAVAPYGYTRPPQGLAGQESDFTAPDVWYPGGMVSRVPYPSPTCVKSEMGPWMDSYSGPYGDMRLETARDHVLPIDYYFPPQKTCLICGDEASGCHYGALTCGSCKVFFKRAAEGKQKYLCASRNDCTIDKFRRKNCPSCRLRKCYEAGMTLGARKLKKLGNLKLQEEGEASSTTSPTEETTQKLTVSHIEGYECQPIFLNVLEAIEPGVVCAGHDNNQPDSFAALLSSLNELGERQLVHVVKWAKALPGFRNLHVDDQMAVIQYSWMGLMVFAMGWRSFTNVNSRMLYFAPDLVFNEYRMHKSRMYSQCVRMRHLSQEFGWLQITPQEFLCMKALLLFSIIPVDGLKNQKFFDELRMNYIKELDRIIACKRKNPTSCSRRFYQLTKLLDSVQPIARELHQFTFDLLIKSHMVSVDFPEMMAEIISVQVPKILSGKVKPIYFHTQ
Estrogen receptor beta (Homo sapiens), sequence (Q92731 whole entry, looked up): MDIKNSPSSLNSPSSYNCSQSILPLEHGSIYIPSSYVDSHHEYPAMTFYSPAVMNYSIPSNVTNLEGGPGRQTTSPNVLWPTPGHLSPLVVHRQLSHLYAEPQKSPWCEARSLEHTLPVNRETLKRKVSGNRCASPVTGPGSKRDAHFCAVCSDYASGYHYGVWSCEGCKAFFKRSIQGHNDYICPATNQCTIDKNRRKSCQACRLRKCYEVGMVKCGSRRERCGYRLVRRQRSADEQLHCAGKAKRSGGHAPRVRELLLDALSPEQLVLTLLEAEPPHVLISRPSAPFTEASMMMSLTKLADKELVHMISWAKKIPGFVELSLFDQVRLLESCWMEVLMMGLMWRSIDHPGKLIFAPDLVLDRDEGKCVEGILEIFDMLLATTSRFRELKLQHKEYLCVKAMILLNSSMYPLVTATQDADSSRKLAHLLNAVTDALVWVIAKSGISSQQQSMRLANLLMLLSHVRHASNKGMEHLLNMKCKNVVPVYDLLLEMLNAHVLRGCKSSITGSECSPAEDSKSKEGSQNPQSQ
Thyrotropin receptor (Homo sapiens), sequence (P16473 whole entry, looked up): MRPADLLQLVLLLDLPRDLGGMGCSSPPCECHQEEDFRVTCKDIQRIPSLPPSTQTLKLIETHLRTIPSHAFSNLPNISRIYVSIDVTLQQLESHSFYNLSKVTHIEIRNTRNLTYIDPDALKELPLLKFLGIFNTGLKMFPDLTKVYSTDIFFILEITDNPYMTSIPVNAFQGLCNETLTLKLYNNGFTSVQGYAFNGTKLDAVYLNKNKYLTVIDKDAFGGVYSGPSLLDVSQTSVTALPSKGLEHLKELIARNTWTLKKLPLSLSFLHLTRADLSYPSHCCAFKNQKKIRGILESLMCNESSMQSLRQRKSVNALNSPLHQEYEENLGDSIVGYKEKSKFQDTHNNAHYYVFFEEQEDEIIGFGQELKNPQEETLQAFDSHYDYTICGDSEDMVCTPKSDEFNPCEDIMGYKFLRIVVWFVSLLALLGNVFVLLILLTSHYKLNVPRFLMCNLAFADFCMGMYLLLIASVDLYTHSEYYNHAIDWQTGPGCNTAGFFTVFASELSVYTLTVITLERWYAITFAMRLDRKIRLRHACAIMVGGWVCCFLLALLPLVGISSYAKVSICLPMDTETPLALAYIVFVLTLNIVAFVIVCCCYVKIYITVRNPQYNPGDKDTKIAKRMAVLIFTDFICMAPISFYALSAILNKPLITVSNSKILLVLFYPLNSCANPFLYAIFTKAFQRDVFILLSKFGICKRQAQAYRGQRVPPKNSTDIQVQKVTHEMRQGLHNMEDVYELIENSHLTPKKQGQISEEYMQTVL
Progesterone receptor (Homo sapiens), sequence (P06401 whole entry, looked up): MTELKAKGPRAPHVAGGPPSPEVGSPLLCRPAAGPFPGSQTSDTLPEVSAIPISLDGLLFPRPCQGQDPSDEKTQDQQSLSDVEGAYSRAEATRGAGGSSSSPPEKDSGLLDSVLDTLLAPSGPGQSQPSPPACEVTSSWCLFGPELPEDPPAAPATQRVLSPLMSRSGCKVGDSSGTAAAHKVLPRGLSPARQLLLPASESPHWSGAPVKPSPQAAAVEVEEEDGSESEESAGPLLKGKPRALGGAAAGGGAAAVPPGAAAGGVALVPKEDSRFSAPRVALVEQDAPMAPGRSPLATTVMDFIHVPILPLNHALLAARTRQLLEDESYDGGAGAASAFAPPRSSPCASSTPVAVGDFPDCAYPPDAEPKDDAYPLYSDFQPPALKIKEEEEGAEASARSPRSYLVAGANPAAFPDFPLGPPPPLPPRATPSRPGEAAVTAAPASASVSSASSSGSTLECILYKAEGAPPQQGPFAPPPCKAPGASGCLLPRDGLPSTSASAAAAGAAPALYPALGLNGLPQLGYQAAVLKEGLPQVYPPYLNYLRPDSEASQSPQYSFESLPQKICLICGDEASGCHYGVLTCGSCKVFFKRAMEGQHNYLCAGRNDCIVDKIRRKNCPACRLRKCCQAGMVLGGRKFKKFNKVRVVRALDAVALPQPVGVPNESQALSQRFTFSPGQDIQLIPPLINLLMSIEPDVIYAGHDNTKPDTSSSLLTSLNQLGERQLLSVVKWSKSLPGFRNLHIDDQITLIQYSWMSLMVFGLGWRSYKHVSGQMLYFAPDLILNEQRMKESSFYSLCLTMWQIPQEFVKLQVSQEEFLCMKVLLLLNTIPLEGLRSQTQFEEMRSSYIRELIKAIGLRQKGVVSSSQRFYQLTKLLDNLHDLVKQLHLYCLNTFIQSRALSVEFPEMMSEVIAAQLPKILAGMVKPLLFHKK
Thyrotropin-releasing hormone receptor (Homo sapiens), sequence (P34981 whole entry, looked up): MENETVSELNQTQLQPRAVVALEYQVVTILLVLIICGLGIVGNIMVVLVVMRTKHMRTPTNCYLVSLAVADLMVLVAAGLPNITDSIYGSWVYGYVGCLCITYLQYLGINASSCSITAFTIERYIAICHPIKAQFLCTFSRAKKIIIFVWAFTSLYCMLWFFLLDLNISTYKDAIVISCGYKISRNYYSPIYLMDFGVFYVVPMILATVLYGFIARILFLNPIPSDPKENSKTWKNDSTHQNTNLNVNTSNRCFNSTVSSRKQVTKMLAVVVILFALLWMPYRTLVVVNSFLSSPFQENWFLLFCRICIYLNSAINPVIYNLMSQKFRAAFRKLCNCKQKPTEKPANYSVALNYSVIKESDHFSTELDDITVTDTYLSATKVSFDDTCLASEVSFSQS

Regarding `COc1ccc(-c2nc3ccc(C4=NNC(=O)CC4C)cc3[nH]2)cc1` (stereo not given), the Potency result in assay [1], in [2], in [3], in assay [4], in [5] and in assay [6] was “inactive” throughout. For the same compound, the Potency result in assay [7], in assay [8], in [9] and in [11] was “inactive” in each case. Further, the outcome in assay [10] and in [12] was inactive.
As to `CCOC(=O)C(O)c1ccccc1` (stereo not given), the Potency result in assay [1], in assay [13], in assay [2], in assay [3], in assay [4] and in [5] was “inactive” each time. Moreover, the Potency entry in assay [6], in assay [7], in [14], in [8], in [15] and in assay [16] was “inactive” each time. In addition, the Potency result in assay [11] and in assay [17] was “inactive” throughout. Further, the call in assay [10] and in assay [12] was inactive.
Consider `CCCn1cnc2c1c(=O)n(CCCCC(C)=O)c(=O)n2C`, for which the Potency result in [1], in assay [13], in [2], in assay [3], in assay [4] and in assay [5] was “inactive” each time. Moreover, the Potency entry in assay [6], in assay [7], in assay [8], in assay [18], in assay [19] and in [16] was “inactive” in each case. Moreover, the Potency result in assay [9], in assay [11] and in assay [17] was “inactive” throughout. The compound was called inactive in assay [10] and in assay [12].
Take `CCCCC(CC)COC(=O)COc1ccc(Cl)cc1Cl` (stereo not given): the Potency entry in [1], in assay [13], in assay [2], in assay [5], in assay [6] and in assay [7] was “inactive” each time. For the same compound, the Potency result in assay [8], in [18], in assay [19], in assay [11] and in assay [17] was “inactive” each time. In addition, the compound was called inactive in assay [10] and in assay [12].
For the compound `CCc1cc(C2=C(C(=O)O)N(c3ccccc3C(F)(F)F)S(=O)(=O)c3ccccc32)cc2c1OCO2`, the Potency result in assay [20], in assay [18], in assay [9], in [11] and in assay [17] was “inactive” in each case. Moreover, the Potency in [3] was 15.2 µM (active). The result in [10] and in assay [12] was inactive.
In the case of `CN1CCN(C(c2ccccc2)c2ccccc2)CC1`, the Potency entry in assay [1], in [2], in [3], in [4], in [6] and in [7] was “inactive” in each case. In addition, the Potency entry in assay [14], in [8], in assay [18], in [15], in assay [19] and in assay [9] was “inactive” in each case. Also, the Potency entry in assay [11] and in assay [17] was “inactive” in each case. Besides, the compound was called inactive in assay [10] and in assay [12].
For `CN1CCC(N(Cc2cccs2)c2ccccc2)CC1`, the Potency result in assay [1], in assay [13], in assay [2], in assay [6], in assay [7] and in assay [14] was “inactive” each time. Besides, the Potency result in assay [8], in [18], in assay [9] and in assay [11] was “inactive” each time. Moreover, the Potency was 23.7 µM (active) in assay [19] and 15 µM (active) in assay [16]. In addition, the outcome in assay [10] was inactive.
With `CCCCNc1ccc(C(=O)OCCOCCOCCOCCOCCOCCOCCOCCOCCOC)cc1`, the Potency entry in assay [1], in assay [13], in assay [2], in assay [6], in assay [14] and in assay [18] was “inactive” each time. For the same compound, the Potency entry in assay [15], in [9], in [11] and in [17] was “inactive” in each case. Moreover, the compound was classed as inactive in assay [10] and in [12].
With `COc1cccc(N(C)C(=S)Oc2ccc3c(c2)CCCC3)n1`, the Potency result in assay [1], in [13], in assay [2], in assay [5], in [6] and in assay [8] was “inactive” in each case. Besides, the Potency result in assay [18], in assay [9], in [11] and in assay [17] was “inactive” throughout. For the same compound, the Potency in assay [15] is 18.8 µM (active). The call in assay [10] and in [12] was inactive.
